Reference: ChEMBL document CHEMBL1157539, “Thousands of chemical starting points for antimalarial lead identification” (Nature, 2010)

Tests used:
Assay type in all cases: functional
Plasmodium falciparum [1] = test: GSK_TCMDC: Inhibition of Plasmodium falciparum 3D7 in whole red blood cells, using parasite LDH activity as an index of growth. Test compounds present at 2uM
Plasmodium falciparum [2] = test: GSK_TCMDC: Inhibition of Plasmodium falciparum Dd2 in whole red blood cells, using parasite LDH activity as an index of growth. Test compounds present at 2uM
HepG2 = test: GSK_TCMDC: Percent inhibition of human HepG2 cell line. Test compounds present at 10uM.

Compound | Inhibition (Plasmodium falciparum [1]) | Inhibition (Plasmodium falciparum [2]) | Inhibition (HepG2)
O=S(=O)(Nc1ccc(CCN2CCC(N3CCCCC3)CC2)cc1)c1cccc2cccnc12 | 100% | 45% | 14%
CCNc1cc(C(=O)N[C@@H](Cc2ccccc2)[C@H](O)CNC2CC3CCC2C3)cc(N2CCCCS2(=O)=O)c1.Cl (stereo partly drawn) | 99% | 73% | 0%
COc1ccc(C(=O)Nc2ccc3nc(N4CCCCC4)cc(C)c3c2)cc1OC | 92% | 7% | 15%
FC(F)(F)c1cccc(CCNc2nccc(NCc3ccccc3Cl)n2)c1 | 89% | 38% | 31%
Br.CCCc1cc(C(C)=O)ccc1OCCCON1C(=N)N=C(N)NC1(C)C | 96% | 96% | 61%
Cc1cccc2nc(-c3ccc(-c4cccc(CNCC5CCCO5)c4)s3)[nH]c12.O=C(O)C(F)(F)F (stereo not drawn) | 93% | 11% | 26%
COc1ccc(NC(=O)[C@H](Cc2ccccc2)Nc2nc(NCCN3CCCC3)ncc2C)cc1.O=C(O)C(F)(F)F | 89% | 9% | 26%
COc1ccc(OC(C)CNC(=O)c2cc([N+](=O)[O-])ccc2-c2ccc(OC)cc2)cc1 (stereo not drawn) | 92% | 44% | 18%
CNCc1ccc(-c2cccc(CNCc3ccc(-c4ccccc4)cc3)c2)c(C(=O)OC)c1.O=C(O)C(F)(F)F | 92% | 19% | 25%
Cc1cccc2nc(-c3cccc(-c4cccc(NC(=O)Nc5ccccc5)c4)c3)[nH]c12 | 100% | 64% | 8%
Cc1ccc(N2C(N)=NC(N)=NC2c2ccccc2)cc1.Cl (stereo not drawn) | 94% | 1% | 11%
O=C(O)C(F)(F)F.Oc1ccc(CCCNc2nc(NCc3cccc4ccccc34)nc(N3CCNCC3)n2)cc1 | 100% | 4% | 9%
Cc1cc(=O)[nH]c(-n2nc(C)cc2NC(=O)C2(c3ccc(Cl)cc3)CCCC2)n1 | 96% | 97% | 30%
O=C(Nc1ccc(OC2CCN(Cc3ccco3)C2)c(Cl)c1)c1ccc2ncccc2c1.O=C(O)C(F)(F)F (stereo not drawn) | 92% | 42% | 1%
COc1cc(C(F)(F)F)cc2[nH]c(CNCCCNc3nc4ccccc4[nH]3)cc12 | 100% | 2% | 59%
N[C@@H](Cc1ccc(O)cc1)C(=O)NC(c1ccccc1)c1c(O)ccc2ccccc12.O=C(O)C(F)(F)F (stereo partly drawn) | 95% | 95% | 6%

Compound | Inhibition (Plasmodium falciparum [1]) | Inhibition (Plasmodium falciparum [2]) | Inhibition (HepG2)
CC(C)Oc1cccc(-c2ccc(C(=O)NCC3CCCN(Cc4cccc(C(F)(F)F)c4)C3)s2)c1.O=C(O)C(F)(F)F (stereo not drawn) | 91% | 28% | 10%
CCCCCCCCOc1ccc(N2C(N)=NC(N)=NC2(C)C)cc1.Cl | 100% | 0% | 31%
CCOc1ccc(Br)cc1/C=C/C(=O)Nc1ccc2c(c1)CCCN(C)C2.O=C(O)C(F)(F)F | 90% | 17% | 40%
O=C(/C=C/c1ccc(Cl)c(Cl)c1)NCCCCCN1CCCN(C(=O)Nc2ccc(C(F)(F)F)cc2)CC1 | 100% | 7% | 31%
COc1cc2nc(N3CCN(C(=O)c4c(Cl)nsc4-c4ccccc4Cl)CC3)nc(N)c2cc1OC.O=C(O)C(F)(F)F | 100% | 100% | 57%
Cc1nc2c(-n3cc(Cn4ccnc4)c4ccccc43)ncnc2n1-c1ccc(Cl)cc1Cl | 89% | 29% | 16%
O=C(Nc1cccc(-c2cccc(CN3CCCC3)c2)c1)c1ccc(Cl)cc1.O=C(O)C(F)(F)F | 93% | 32% | 50%
CCCN1CCN(Cc2ccc(-c3ccc(-c4nc5ccccc5[nH]4)s3)cc2)CC1 | 100% | 93% | 29%
O=C(NC1CCCCN(Cc2ccccc2O)C1)c1ccc(Cl)c(Cl)c1.O=C(O)C(F)(F)F (stereo not drawn) | 96% | 96% | 0%
COc1ccc(-n2nc(C)c3c2NC(=O)CC3c2ccccc2OCc2ccccc2F)cc1 (stereo not drawn) | 93% | 70% | 38%
COc1cc2c(cc1OC)C(C(=O)Nc1cc(OC)c(OC)c(OC)c1)C(c1ccc(SC)cc1)N(C)C2=O (stereo not drawn) | 97% | 64% | 14%
Cl.c1ccc(Oc2ccc(Nc3ccnc(Nc4ccc5cn[nH]c5c4)n3)cc2)cc1 | 94% | 33% | 6%
O=C(/C=C/c1ccc(Cl)c(Cl)c1)NC1CCC(CN2CCC(Cc3c[nH]c4ccccc34)CC2)CC1 (stereo not drawn) | 100% | 9% | 25%
O=C(O)C(=O)O.Oc1ccccc1CN1CCN(C(c2ccccc2)c2ccccc2)CC1 | 98% | 90% | 0%
O=[N+]([O-])c1cccc(-c2nc(-c3ccc(Br)cc3)[nH]c2-c2ccc(Br)cc2)c1 | 99% | 44% | 6%
